Compounds without any hit were thinned out: in the full panel of roughly 79,000, 15% have a hit. A number with no mark means an inactive call. Calls of active or inactive are those of the source. No stated cut-off is given here; in the data, active means growth inhibition above about 70%; inactive means the rest.

This test is described as follows: NCI Yeast Anticancer Drug Screen. Data for the sgs1 mgt1 strain (AID 161).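 Further: 0% = growth of cultures given vehicle only.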 The settings on record: S. cerevisiae sgs1 mgt1 strain, at 50.0 µM, stronger effect = higher value. The essentials: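 Inhibition of yeast growth, normalised to vehicle-treated controls, is reported for a strain bearing genetic alterations in DNA damage repair.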
`COC(=O)C(C)=C1CCCCC1`: the growth inhibition was -13.2%.

Take `CCn1c2ccccc2c2cc(N)c(N=Nc3ccc(-c4ccc(N)c(OC)c4)cc3OC)cc21`: the growth inhibition was 27.6%.

Regarding `O=S1C=Cc2ccccc21` (stereo not given), the growth inhibition was 13.1%.

Take `CCN(CC)c1ccc(N=C2C=CC(=O)C(C)=C2)c(C)c1`: the growth inhibition was -0.9%.

For `N#CCCOCC(OCCC#N)C(OCCC#N)C(OCCC#N)C(COCCC#N)OCCC#N` (stereo not given), the growth inhibition was -13.2%.

On to `Nc1nc(N)nc(CNc2c(Br)cc(Br)cc2Br)n1`, for which the growth inhibition is 16.5%.

For `CN(C)CC(c1ccccc1)C(O)(c1ccccc1)c1ccccc1` (stereo not given), the growth inhibition was -1%.

Consider `CC(=O)N1C(Nc2nccs2)CCN1c1ccccc1` (stereo not given), for which the growth inhibition is -21%.

In the case of `O=C1C2CCSCN2C(=O)N1c1ccccc1` (stereo not given), the growth inhibition was -7.75%.

On to `CCCCc1c[nH]n(C(N)=NCCSCc2nc[nH]c2C)c1=O`, for which the growth inhibition was -9.95%.

Take `COc1ccc(/C(C#N)=C\c2ccc(N(C)C)cc2)cc1`: the growth inhibition was 3.1%.

As to `Nc1ccc(S(=O)(=O)OCCOc2ccccc2)cc1`, the growth inhibition was 2.6%.

In the case of `CN1CCC(O)(/C=C\C2(O)CCN(C)CC2)CC1`, the growth inhibition was 20.1%.

In the case of `N#CC(C#N)CN(C1=NCCO1)c1cccc2c1CCCC2`, the growth inhibition is -3.6%.

For the molecule `C(=C/c1ccc(-c2ccccc2)cc1)/C=C/c1ccc(-c2ccccc2)cc1`, the growth inhibition was -0.2%.

With `CC(C)S(=O)(=O)/C=C(\I)c1ccccc1`, the growth inhibition is -11.2%.

Consider `Cc1[nH]c(=O)nc(N/N=C/c2ccc(Cl)cc2)c1C(=O)Nc1ccc(Cl)cc1`, for which the growth inhibition is -3.9%.

Take `c1cc(C2CCCCC2)ccc1C1CCCCC1`: the growth inhibition is -20.6%.

As for `CCOc1ccc(/C=C2\N=C(c3ccc([N+](=O)[O-])cc3)OC2=O)cc1`, the growth inhibition is 3%.

In the case of `CC(C)OC(=O)N1CCCC1`, the growth inhibition was 6.05%.

As for `CN(C(=O)Cl)c1ccccc1`, the growth inhibition is 7.8%.

In the case of `O=C(O)c1cccc(Sc2ccccc2)c1`, the growth inhibition is 8.25%.

As to `C[C@@]1(N2C(=O)OC(c3ccccc3)C2=O)C(=O)N2CCS[C@@]21c1ccccc1` (stereo not given in full), the growth inhibition is 11.8%.

Regarding `O=NN(CCCl)C(=O)N[C@H]1CCC[C@@H](O)C1`, the growth inhibition is -6.2%.

As for `Cc1cc2c(cc1C=O)C(C)(C)CCC2`, the growth inhibition is -6.85%.

On to `COc1cccc(OC(=O)Nc2cccc(Cl)c2)c1`, for which the growth inhibition was 49.4%.

As to `CCOC(=O)CC1(O)C(=O)N(Cc2ccccc2)c2ccccc21` (stereo not given), the growth inhibition is 7.55%.

For the molecule `CC1(C)S[C@H](c2ccccc2C(=O)O)N[C@@H]1CC(=O)O`, the growth inhibition is -49.5%.

Turning to `OCCN(CCO)c1cc(/C=C/c2c3ccccc3cc3ccccc23)nc2ccccc12`, the growth inhibition is 96.1% (active).

`O=C(O)c1cc(C2CC2)nc2ccc(Br)cc12`: the growth inhibition was 2.2%.

Turning to `COC(=O)C(Cc1nc2ccccc2[nH]c1=O)C(=O)C(=O)Nc1ccc(OC)cc1[N+](=O)[O-]` (stereo not given), the growth inhibition is 14.3%.

On to `O=C1OCC(CN2CCC(n3c(=O)[nH]c4ccccc43)CC2)=C1c1ccccc1`, for which the growth inhibition is -7.15%.

On to `COc1cc2c(cc1OC)C(=O)/C(=C/c1ccc(N(C)C)cc1)CC2`, for which the growth inhibition was -28.9%.

With `COc1ccc2c(c1)N=C(NNC1=Nc3cc(OC)ccc3SC1)CS2`, the growth inhibition was 14.4%.

Take `O=C1c2ccccc2N2OC3(N4CCOCC4)CCCC3C12c1ccccc1` (stereo not given): the growth inhibition is 45.3%.

As to `CC(=O)OCC(OC(C)=O)C1OC2OC(C)(C)OC2C1OS(C)(=O)=O` (stereo not given), the growth inhibition was 17.6%.

Turning to `O=C(c1ccccc1)[C@@H]1C[C@H](Sc2ccccc2)c2cc(Cl)ccc2N1`, the growth inhibition was 4.1%.

`O=C1CSSCC(=O)NCCCN1`: the growth inhibition is -5.35%.

With `COC1(C)C=NCC(C)(C)NC(=O)C(C)(OC)C=NCC(C)(C)NC1=O` (stereo not given), the growth inhibition was -29.4%.

Take `Cc1cc(CC(=S)[S-])[n+](C)c(CC(=S)S)c1`: the growth inhibition was -14.1%.

The values above are taken from PubChem BioAssay (NCI).
